Measurements from the supplement of paper PMC10849652.
Targets with a hit are over-represented here; the source holds about 7,900 in all. About 0.6% of all pairs of compound and target were hits.

What was measured:
Assay in all cases: log2 fold change, soluble protein after heating vs DMSO (PISA); higher = thermal stabilisation; K562 cells, 10 uM, 30 min; active = over 0.2 and 3.5 SD of the protein, either way, in both replicates (recomputed)
bafetinib = compound: Cc1ccc(NC(=O)c2ccc(CN3CC[C@H](N(C)C)C3)c(C(F)(F)F)c2)cc1Nc1nccc(-c2cncnc2)n1 [bafetinib]
In short: (§1)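 K562 cells (2×10^6 cells/mL) were treated with 10 μM compound for 30 min, and aliquots were heated for 3 min over 48°C-58°C. Pooled aliquots were extracted in PBS with 0.5% NP-40 at 4°C, and the supernatant after 21,000xg for 90 min was measured by TMTpro 16plex LC-MS/MS with channel sums equalised. Reported thermal stability, relative to control samples and from duplicates, is a log2 fold change.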

[1] = compound: Cc1cccc(CC(=O)N2CCc3c2ccc(-c2cn(C)c4ncnc(N)c24)c3F)n1
In short: as §1

nilotinib = compound: Cc1cn(-c2cc(NC(=O)c3ccc(C)c(Nc4nccc(-c5cccnc5)n4)c3)cc(C(F)(F)F)c2)cn1 [nilotinib]
In short: as §1

[2] = compound: Cc1nc(Nc2n[nH]c3c2CN(C(=O)N[C@H](CN(C)C)c2ccccc2)C3(C)C)c2sccc2n1
In short: as §1

dasatinib = compound: Cc1nc(Nc2ncc(C(=O)Nc3c(C)cccc3Cl)s2)cc(N2CCN(CCO)CC2)n1 [dasatinib]
In short: as §1

[3] = compound: Cc1ncc(-c2ccnc(Nc3ccc(S(C)(=O)=O)cc3)n2)n1C(C)C
In short: as §1

[4] = compound: Cn1cc(-c2ccc3c(c2)CCN3C(=O)Cc2cccc(C(F)(F)F)c2)c2c(N)ncnc21
In short: as §1

[5] = compound: Cn1cc(-c2ccc3nnc(C(F)(F)c4ccc5ncccc5c4)n3n2)cn1
In short: as §1

tipifarnib = compound: Cn1cncc1[C@@](N)(c1ccc(Cl)cc1)c1ccc2c(c1)c(-c1cccc(Cl)c1)cc(=O)n2C [tipifarnib]
In short: as §1

mubritinib = compound: FC(F)(F)c1ccc(/C=C/c2nc(COc3ccc(CCCCn4ccnn4)cc3)co2)cc1 [mubritinib]
In short: as §1

Measured: log2 fold change

STARD7 (UniProt Q9NQZ5)
inactive: bafetinib -0.043 | [1] 0.109 | nilotinib -0.057 | [2] 0.081 | dasatinib -0.035 | [3] 0.094 | [4] 0.021 | [5] -0.007 | tipifarnib -0.026 | mubritinib 0.032

SMPD4 isoform 4 (UniProt Q9NXE4)
Chain of UniProt Q9NXE4 (Q9NXE4 whole entry, looked up): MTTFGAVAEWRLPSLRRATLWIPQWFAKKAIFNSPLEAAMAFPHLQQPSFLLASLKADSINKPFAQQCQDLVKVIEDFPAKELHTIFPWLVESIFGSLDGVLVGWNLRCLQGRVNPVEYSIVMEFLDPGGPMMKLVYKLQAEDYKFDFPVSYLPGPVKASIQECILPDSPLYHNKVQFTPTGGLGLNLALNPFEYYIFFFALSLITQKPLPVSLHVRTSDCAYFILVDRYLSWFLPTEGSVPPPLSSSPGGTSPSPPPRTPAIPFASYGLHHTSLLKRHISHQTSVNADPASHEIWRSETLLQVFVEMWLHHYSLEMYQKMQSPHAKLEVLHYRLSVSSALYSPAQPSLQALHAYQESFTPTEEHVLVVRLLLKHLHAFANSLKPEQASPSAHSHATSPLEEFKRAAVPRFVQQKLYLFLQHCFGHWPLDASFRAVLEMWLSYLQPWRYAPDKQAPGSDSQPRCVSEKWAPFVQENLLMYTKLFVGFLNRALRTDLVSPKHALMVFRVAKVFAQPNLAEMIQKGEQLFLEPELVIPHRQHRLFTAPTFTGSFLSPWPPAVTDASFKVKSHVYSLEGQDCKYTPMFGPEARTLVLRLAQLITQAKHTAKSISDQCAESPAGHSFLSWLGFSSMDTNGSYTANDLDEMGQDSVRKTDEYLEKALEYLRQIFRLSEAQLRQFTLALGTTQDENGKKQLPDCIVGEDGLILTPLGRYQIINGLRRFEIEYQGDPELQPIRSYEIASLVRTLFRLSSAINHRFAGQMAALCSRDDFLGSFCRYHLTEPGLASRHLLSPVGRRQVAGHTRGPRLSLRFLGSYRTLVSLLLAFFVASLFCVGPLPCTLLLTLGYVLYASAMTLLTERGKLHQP
inactive: bafetinib -0.031 | [1] 0.122 | nilotinib -0.1 | [2] -0.076 | dasatinib -0.037 | [3] 0.025 | [4] 0.098 | [5] 0.04 | tipifarnib -0.016 | mubritinib 0.148

SMAP2 (UniProt Q8WU79)
Chain of UniProt Q8WU79 (Q8WU79 whole entry, looked up): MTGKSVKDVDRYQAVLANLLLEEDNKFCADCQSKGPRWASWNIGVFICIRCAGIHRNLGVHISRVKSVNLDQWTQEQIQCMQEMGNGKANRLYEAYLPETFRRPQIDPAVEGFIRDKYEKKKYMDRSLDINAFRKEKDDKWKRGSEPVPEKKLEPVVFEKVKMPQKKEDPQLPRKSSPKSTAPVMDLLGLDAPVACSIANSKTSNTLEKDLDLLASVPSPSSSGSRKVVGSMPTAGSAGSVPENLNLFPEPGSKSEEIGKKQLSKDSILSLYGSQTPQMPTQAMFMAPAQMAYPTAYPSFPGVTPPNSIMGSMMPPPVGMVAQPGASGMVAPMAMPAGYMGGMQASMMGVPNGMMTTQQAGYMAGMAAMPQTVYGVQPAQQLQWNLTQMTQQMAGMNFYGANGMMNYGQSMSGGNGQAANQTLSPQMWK
inactive: bafetinib 0.01 | [1] -0.025 | nilotinib -0.078 | [2] -0.039 | dasatinib -0.135 | [3] 0.044 | [4] -0.022 | [5] -0.004 | tipifarnib -0.014 | mubritinib 0.018

SLC30A10 (UniProt Q6XR72)
inactive: bafetinib -0.019 | [1] -0.148 | nilotinib 0.029 | [2] -0.061 | dasatinib 0.016 | [3] 0.043 | [4] 0.078 | [5] -0.026 | tipifarnib 0.067 | mubritinib -0.007

TACC2 (UniProt O95359)
inactive: bafetinib -0.044 | [1] 0.011 | nilotinib 0.027 | [2] 0.073 | dasatinib 0.059 | [3] 0.008 | [4] -0.001 | [5] -0.003 | tipifarnib 0.029 | mubritinib -0.006

TELO2 (UniProt Q9Y4R8)
inactive: bafetinib 0.069 | [1] 0.158 | nilotinib -0.023 | [2] -0.041 | dasatinib -0.039 | [3] 0.039 | [4] -0.058 | [5] 0.046 | tipifarnib -0.185 | mubritinib 0.103

SRSF4 (UniProt Q08170)
Chain of UniProt Q08170 (Q08170 whole entry, looked up): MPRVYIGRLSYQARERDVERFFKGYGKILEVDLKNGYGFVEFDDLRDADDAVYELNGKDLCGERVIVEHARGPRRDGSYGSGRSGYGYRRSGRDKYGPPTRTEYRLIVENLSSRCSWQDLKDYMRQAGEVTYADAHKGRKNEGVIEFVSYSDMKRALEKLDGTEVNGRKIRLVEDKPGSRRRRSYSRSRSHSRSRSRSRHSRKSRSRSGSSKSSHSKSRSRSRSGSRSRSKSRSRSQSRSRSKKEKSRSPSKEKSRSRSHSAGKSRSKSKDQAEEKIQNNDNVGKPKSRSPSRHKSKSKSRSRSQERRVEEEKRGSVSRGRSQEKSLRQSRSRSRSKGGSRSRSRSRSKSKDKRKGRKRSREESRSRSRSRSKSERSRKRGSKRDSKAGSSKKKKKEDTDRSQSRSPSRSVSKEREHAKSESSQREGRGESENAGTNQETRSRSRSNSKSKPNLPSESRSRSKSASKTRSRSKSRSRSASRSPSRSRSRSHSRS
active: [2] -0.602
inactive: bafetinib 0.215 | [1] -0.064 | nilotinib 0.013 | dasatinib 0.109 | [3] 0.028 | [4] -0.166 | [5] -0.14 | tipifarnib 0.127 | mubritinib -0.109

SPG11 (UniProt Q96JI7)
inactive: bafetinib -0.493 | [1] -0.584 | nilotinib -0.015 | [2] 0.117 | dasatinib 0.065 | [3] -0.006 | [4] -0.051 | [5] 0.146 | tipifarnib 0.258 | mubritinib -0.009

TERF2IP (UniProt Q9NYB0)
Chain of UniProt Q9NYB0 (Q9NYB0 whole entry, looked up): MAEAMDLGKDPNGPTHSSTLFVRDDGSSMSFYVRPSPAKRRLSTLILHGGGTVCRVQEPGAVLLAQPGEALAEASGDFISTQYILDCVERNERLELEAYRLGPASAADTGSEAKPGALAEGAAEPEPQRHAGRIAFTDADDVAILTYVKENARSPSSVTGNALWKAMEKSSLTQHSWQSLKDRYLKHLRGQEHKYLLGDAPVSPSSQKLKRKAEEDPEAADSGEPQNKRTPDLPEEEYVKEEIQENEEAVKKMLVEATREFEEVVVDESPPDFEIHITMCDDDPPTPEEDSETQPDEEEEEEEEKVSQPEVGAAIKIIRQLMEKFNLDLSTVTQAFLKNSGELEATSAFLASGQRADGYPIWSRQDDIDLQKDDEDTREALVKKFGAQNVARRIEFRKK
inactive: bafetinib -0.051 | [1] -0.008 | nilotinib -0.006 | [2] -0.163 | dasatinib -0.028 | [3] -0.128 | [4] -0.078 | [5] -0.033 | tipifarnib 0.074 | mubritinib -0.014

SREK1 isoform 2 (UniProt Q8WXA9)
inactive: bafetinib 0.07 | [1] 0.015 | nilotinib 0.156 | dasatinib -0.095 | [3] 0.005 | [4] -0.006 | [5] -0.11 | tipifarnib 0.031 | mubritinib 0.063
active: [2] -0.593

SNW1 (UniProt Q13573)
inactive: bafetinib -0.049 | [1] -0.071 | nilotinib 0.004 | [2] 0.067 | dasatinib 0.027 | [3] 0.088 | [4] -0.055 | [5] -0.043 | tipifarnib 0.026 | mubritinib -0.006

STAT5A (UniProt P42229)
inactive: bafetinib 0.034 | [1] 0.208 | nilotinib -0.112 | dasatinib -0.191 | [3] -0.051 | [4] 0 | [5] 0.104 | tipifarnib -0.107
active: [2] -0.338 | mubritinib 0.371

SNX15 (UniProt Q9NRS6)
inactive: bafetinib 0.036 | [1] 0.154 | nilotinib -0.064 | [2] -0.17 | dasatinib 0.206 | [3] 0.002 | [4] -0.046 | [5] 0.086 | tipifarnib 0.067 | mubritinib -0.063

SLC25A38 (UniProt Q96DW6)
inactive: bafetinib -0.08 | [1] -0.03 | nilotinib -0.03 | [2] 0.023 | dasatinib 0.143 | [3] -0.114 | [4] 0.022 | [5] 0.019 | tipifarnib 0.043 | mubritinib 0.052

SULT1A1 (UniProt P50225)
Chain of UniProt P50225 (P50225 whole entry, looked up): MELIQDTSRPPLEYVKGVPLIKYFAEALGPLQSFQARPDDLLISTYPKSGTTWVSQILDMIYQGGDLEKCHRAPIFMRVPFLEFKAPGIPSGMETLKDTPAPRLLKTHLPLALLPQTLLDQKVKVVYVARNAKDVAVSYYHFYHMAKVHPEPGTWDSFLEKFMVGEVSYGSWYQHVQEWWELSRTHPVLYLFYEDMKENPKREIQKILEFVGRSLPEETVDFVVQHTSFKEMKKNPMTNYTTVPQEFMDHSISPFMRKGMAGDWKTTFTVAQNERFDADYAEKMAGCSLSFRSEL
inactive: bafetinib -0.067 | [1] 0.222 | nilotinib -0.072 | [2] -0.065 | dasatinib -0.172 | [3] -0.002 | tipifarnib -0.097 | mubritinib -0.069
active: [4] 0.333 | [5] 0.353

TECR (UniProt Q9NZ01)
Chain of UniProt Q9NZ01 (Q9NZ01 whole entry, looked up): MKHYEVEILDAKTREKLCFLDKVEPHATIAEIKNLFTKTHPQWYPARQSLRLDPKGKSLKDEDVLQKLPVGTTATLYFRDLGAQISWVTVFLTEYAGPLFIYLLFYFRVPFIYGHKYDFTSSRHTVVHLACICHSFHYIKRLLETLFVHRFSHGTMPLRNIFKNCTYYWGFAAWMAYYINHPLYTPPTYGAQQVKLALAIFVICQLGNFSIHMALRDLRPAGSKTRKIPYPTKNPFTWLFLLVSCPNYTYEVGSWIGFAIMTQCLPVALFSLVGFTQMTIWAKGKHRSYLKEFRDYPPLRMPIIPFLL
inactive: bafetinib -0.133 | [1] 0.057 | nilotinib -0.123 | [2] -0.035 | dasatinib -0.109 | [3] 0.021 | [4] -0.006 | [5] -0.012 | tipifarnib -0.135 | mubritinib 0.016

TM9SF2 (UniProt Q99805)
Chain of UniProt Q99805 (Q99805 whole entry, looked up): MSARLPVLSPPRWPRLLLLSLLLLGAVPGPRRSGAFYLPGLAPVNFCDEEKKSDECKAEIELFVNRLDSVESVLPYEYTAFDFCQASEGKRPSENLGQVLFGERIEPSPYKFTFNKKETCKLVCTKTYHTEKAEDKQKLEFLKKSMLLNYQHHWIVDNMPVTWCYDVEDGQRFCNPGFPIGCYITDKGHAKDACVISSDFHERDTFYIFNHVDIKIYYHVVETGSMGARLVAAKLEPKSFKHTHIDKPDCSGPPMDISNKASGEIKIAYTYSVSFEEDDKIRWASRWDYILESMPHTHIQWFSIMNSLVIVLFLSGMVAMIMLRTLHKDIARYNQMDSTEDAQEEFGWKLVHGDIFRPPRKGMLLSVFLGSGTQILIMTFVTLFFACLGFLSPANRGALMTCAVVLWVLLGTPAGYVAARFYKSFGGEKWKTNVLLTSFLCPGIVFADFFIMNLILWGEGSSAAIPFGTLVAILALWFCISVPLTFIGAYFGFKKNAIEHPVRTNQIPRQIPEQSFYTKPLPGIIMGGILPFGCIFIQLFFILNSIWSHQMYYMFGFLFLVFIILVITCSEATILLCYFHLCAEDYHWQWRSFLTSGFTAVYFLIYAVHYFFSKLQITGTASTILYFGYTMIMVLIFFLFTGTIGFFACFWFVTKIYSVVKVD
inactive: bafetinib -0.056 | [1] 0.008 | nilotinib 0.025 | [2] -0.072 | dasatinib -0.013 | [3] 0.041 | [4] 0.023 | [5] 0.036 | tipifarnib 0.009 | mubritinib -0.006

SQSTM1 (UniProt Q13501)
Chain of UniProt Q13501 (Q13501 whole entry, looked up): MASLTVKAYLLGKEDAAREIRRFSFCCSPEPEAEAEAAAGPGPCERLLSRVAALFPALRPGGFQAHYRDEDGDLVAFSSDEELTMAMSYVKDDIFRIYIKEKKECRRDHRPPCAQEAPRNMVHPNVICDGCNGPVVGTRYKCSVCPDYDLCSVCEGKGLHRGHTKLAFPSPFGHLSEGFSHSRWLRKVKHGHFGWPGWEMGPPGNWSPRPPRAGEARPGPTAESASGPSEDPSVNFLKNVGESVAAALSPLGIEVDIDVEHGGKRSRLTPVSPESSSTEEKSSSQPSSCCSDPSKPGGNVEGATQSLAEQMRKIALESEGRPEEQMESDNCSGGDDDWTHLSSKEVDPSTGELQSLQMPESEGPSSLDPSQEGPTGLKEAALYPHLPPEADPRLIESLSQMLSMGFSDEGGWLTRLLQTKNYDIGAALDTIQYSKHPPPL
inactive: bafetinib -0.138 | [1] 0.056 | nilotinib 0.042 | [2] -0.227 | dasatinib -0.006 | [3] 0.172 | [4] 0.001 | [5] 0.022 | tipifarnib 0.186 | mubritinib 0.034

SP3 (UniProt Q02447)
inactive: bafetinib 0.022 | [1] -0.018 | nilotinib -0.01 | [2] 0.093 | dasatinib 0 | [3] -0.042 | [4] -0.044 | [5] 0.103 | tipifarnib -0.041 | mubritinib -0.045

TARBP1 (UniProt Q13395)
inactive: bafetinib -0.022 | [1] 0.005 | nilotinib 0.019 | [2] 0.081 | dasatinib -0.058 | [3] -0.026 | [4] 0.116 | [5] -0.013 | tipifarnib 0.036 | mubritinib -0.055

TIMM29 (UniProt Q9BSF4)
inactive: bafetinib -0.051 | [1] -0.077 | nilotinib -0.002 | [2] 0.069 | dasatinib -0.031 | [3] -0.039 | [4] -0.029 | [5] 0.057 | tipifarnib -0.046 | mubritinib 0.064

STK38 (UniProt Q15208)
active: [2] -0.343
inactive: bafetinib 0.054 | [1] 0 | nilotinib -0.105 | dasatinib -0.136 | [3] 0.009 | [4] 0.035 | [5] 0.008 | tipifarnib -0.079 | mubritinib -0.083

SP100 isoform 4 (UniProt P23497)
inactive: bafetinib -0.047 | [1] -0.056 | nilotinib -0.02 | [2] -0.061 | dasatinib -0.054 | [3] -0.057 | [4] 0.02 | [5] 0.026 | tipifarnib -0.087 | mubritinib 0.043

SYF2 (UniProt O95926)
inactive: bafetinib -0.198 | [1] 0.021 | nilotinib -0.017 | [2] 0.25 | dasatinib 0.119 | [3] 0.308 | [4] -0.193 | [5] -0.021 | tipifarnib 0.027 | mubritinib -0.002

TBRG4 (UniProt Q969Z0)
inactive: bafetinib -0.137 | [1] -0.035 | nilotinib -0.027 | [2] -0.291 | dasatinib -0.513 | [3] 0.006 | [4] 0.095 | [5] 0.003 | tipifarnib -0.317 | mubritinib -0.277

SPECC1 (UniProt Q5M775)
inactive: bafetinib -0.102 | [1] -0.1 | nilotinib -0.108 | [2] -0.133 | dasatinib -0.067 | [3] 0.063 | [4] -0.035 | [5] 0.089 | tipifarnib 0.028 | mubritinib 0.044

STIM1 (UniProt Q13586)
inactive: bafetinib -0.143 | [1] 0 | nilotinib 0.002 | [2] -0.01 | dasatinib -0.006 | [3] -0.025 | [4] 0.028 | [5] 0.01 | tipifarnib 0.012 | mubritinib 0.016

TK1 (UniProt K7ERV3)
inactive: bafetinib -0.03 | [1] 0.022 | nilotinib -0.108 | [2] -0.018 | dasatinib 0.018 | [3] -0.076 | [4] 0.176 | [5] 0.016 | tipifarnib 0.03 | mubritinib 0.037

TM9SF4 (UniProt Q92544)
inactive: bafetinib 0.034 | nilotinib 0.005 | [2] 0.012 | dasatinib 0.127 | [3] 0.037 | [4] -0.021 | [5] 0.004 | tipifarnib -0.061 | mubritinib 0.007
active: [1] 0.252

TLK2 isoform 2 (UniProt Q86UE8)
inactive: bafetinib -0.051 | [1] -0.042 | nilotinib 0.006 | dasatinib -0.01 | [3] 0.007 | [4] 0.046 | [5] -0.033 | tipifarnib 0.01 | mubritinib -0.001
active: [2] -0.407

SUOX (UniProt P51687)
Chain of UniProt P51687 (P51687 whole entry, looked up): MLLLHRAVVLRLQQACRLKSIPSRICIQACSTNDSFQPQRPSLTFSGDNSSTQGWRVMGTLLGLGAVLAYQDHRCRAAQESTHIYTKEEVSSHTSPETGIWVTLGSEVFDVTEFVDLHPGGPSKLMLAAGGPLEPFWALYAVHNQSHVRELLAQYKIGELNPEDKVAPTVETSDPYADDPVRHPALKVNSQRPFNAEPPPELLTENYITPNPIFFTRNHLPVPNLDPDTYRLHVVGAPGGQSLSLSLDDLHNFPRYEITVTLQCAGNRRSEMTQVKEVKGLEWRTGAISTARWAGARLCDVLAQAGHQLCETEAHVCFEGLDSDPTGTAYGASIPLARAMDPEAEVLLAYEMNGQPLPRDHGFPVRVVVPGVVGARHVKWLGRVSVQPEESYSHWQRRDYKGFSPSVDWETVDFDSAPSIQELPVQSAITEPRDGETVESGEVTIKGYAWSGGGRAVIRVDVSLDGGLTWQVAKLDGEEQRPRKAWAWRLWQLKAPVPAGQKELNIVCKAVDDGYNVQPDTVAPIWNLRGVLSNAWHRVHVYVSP
inactive: bafetinib -0.084 | [1] -0.181 | nilotinib 0.063 | [2] 0.013 | dasatinib 0 | [3] -0.066 | [4] -0.015 | [5] 0.063 | tipifarnib 0.019 | mubritinib 0.032

TANK (UniProt Q92844)
Chain of UniProt Q92844 (Q92844 whole entry, looked up): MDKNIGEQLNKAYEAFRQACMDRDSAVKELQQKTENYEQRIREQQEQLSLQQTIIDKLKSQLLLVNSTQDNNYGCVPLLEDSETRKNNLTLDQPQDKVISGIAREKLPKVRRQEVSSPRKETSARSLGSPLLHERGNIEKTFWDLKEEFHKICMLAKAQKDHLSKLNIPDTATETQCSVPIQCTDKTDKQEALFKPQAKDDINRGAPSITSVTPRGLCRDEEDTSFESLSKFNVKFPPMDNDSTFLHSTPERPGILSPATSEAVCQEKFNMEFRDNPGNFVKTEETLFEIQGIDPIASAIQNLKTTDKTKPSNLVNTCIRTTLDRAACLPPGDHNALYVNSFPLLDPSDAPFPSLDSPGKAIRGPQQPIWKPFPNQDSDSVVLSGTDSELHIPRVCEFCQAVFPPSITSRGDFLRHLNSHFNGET
inactive: bafetinib -0.049 | [1] -0.106 | nilotinib 0.054 | dasatinib -0.025 | [3] 0.082 | [4] -0.021 | [5] -0.036 | tipifarnib -0.016 | mubritinib 0.03
active: [2] 0.337

SMARCA5 (UniProt O60264)
inactive: bafetinib -0.052 | [1] 0.001 | nilotinib -0.019 | [2] -0.152 | dasatinib -0.052 | [3] 0.002 | [4] -0.088 | [5] -0.112 | tipifarnib -0.022 | mubritinib 0.184
